# Data from the supplement of paper PMC8728848.
# The sample as a whole holds a higher share of the strongest signals than the screen did.
# B1: cFel (Cyprinus carpio), P68512 (protein)
# chain: LDCTVIDGNLKQIDAGSGSVVGVNNLNETFVLIDNVFTKISGSLKHFSVGPAGQLGVNTANNIFKYQSGGFVQLAGLLKQVDAGGDQIIAGVNMYDDIYCLNMDANNKWPSSNTPWVQINGKLKYYSCGPYSCWGVNSNDQIFIMKDVSSNVCSGSGSFINIPGLLSMIEVATDGSVFGVNSQGNLYQRTGVTRSKPDGTDWISMVACPNGHKHVSFDLGVLWLVCVDGSIRKCILTD
# What was measured:
# Test in all cases: glycan array binding signal (z-score within array); higher = stronger binding
# Settings in all cases: glycan notation: IUPAC condensed, linker removed
# [1] = target: Fuc(a1-2)Gal(b1-3)GlcNAc(b1-2)Man(a1-3)[Fuc(a1-2)Gal(b1-3)GlcNAc(b1-2)Man(a1-6)]Man(b1-4)GlcNAc(b1-4)[Fuc(a1-6)]GlcNAc
# Outline: (§1)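 From the Consortium for Functional Glycomics database, 3228 arrays were curated, keeping only those whose protein sequence was available. Binding is given as a within-array Z-score averaged across arrays sharing a protein sequence and across linkers. Negative Z-scores can be read as non-binding.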
# [2] = target: Fuc(a1-2)Gal(b1-4)[Fuc(a1-3)]GlcNAc
# Outline: as §1
# [3] = target: Fuc(a1-2)Gal(b1-4)[Fuc(a1-3)]GlcNAc(b1-2)Man(a1-3)[Fuc(a1-2)Gal(b1-4)[Fuc(a1-3)]GlcNAc(b1-2)Man(a1-6)]Man(b1-4)GlcNAc(b1-4)[Fuc(a1-6)]GlcNAc
# Outline: as §1
# Fuc(a1-2)[Gal(a1-3)]Gal = target: Fuc(a1-2)[Gal(a1-3)]Gal
# Outline: as §1
# [4] = target: Fuc(a1-2)[GalNAc(a1-3)]Gal(b1-3)GlcNAc(b1-2)Man(a1-3)[Fuc(a1-2)[GalNAc(a1-3)]Gal(b1-3)GlcNAc(b1-2)Man(a1-6)]Man(b1-4)GlcNAc(b1-4)GlcNAc
# Outline: as §1
# [5] = target: Fuc(a1-2)[GalNAc(a1-3)]Gal(b1-3)GlcNAc(b1-2)Man(a1-3)[Fuc(a1-2)[GalNAc(a1-3)]Gal(b1-3)GlcNAc(b1-2)Man(a1-6)]Man(b1-4)GlcNAc(b1-4)[Fuc(a1-6)]GlcNAc
# Outline: as §1
# [6] = target: Fuc(a1-2)[GalNAc(a1-3)]Gal(b1-3)GlcNAc(b1-6)GalNAc
# Outline: as §1
# [7] = target: Fuc(a1-3)[Gal(b1-4)]GlcNAc6S
# Outline: as §1
# [8] = target: Gal(a1-3)Gal(b1-3)GlcNAc(b1-2)Man
# Outline: as §1
# [9] = target: Gal(a1-4)Gal(b1-4)GlcNAc(b1-2)Man(a1-3)[Gal(a1-4)Gal(b1-4)GlcNAc(b1-2)Man(a1-6)]Man(b1-4)GlcNAc(b1-4)GlcNAc
# Outline: as §1
# Gal(b1-3)Gal = target: Gal(b1-3)Gal
# Outline: as §1
# [10] = target: Gal(b1-3)GlcNAc(b1-2)Man(a1-3)[Gal(b1-3)GlcNAc(b1-2)Man(a1-6)]Man(b1-4)GlcNAc(b1-4)[Fuc(a1-6)]GlcNAc
# Outline: as §1
# [11] = target: Gal(b1-3)GlcNAc(b1-2)Man(a1-3)[GlcNAc(b1-4)][Gal(b1-3)GlcNAc(b1-2)Man(a1-6)]Man(b1-4)GlcNAc(b1-4)GlcNAc
# Outline: as §1
# [12] = target: Gal(b1-4)GalNAc(a1-3)[Fuc(a1-2)]Gal(b1-4)GlcNAc
# Outline: as §1
# Gal(b1-4)GlcNAc(b1-2)Man = target: Gal(b1-4)GlcNAc(b1-2)Man
# Outline: as §1
# [13] = target: Gal(b1-4)GlcNAc(b1-2)Man(a1-3)[GlcNAc(b1-2)Man(a1-6)]Man(b1-4)GlcNAc(b1-4)GlcNAc
# Outline: as §1
# [14] = target: Gal(b1-4)GlcNAc(b1-2)[Gal(b1-4)GlcNAc(b1-4)]Man(a1-3)[Gal(b1-4)GlcNAc(b1-2)Man(a1-6)]Man(b1-4)GlcNAc(b1-4)GlcNAc
# Outline: as §1
# [15] = target: Gal(b1-4)GlcNAc(b1-3)Gal(b1-4)GlcNAc(b1-2)Man(a1-3)[Gal(b1-4)GlcNAc(b1-3)Gal(b1-4)GlcNAc(b1-2)Man(a1-6)]Man(b1-4)GlcNAc(b1-4)[Fuc(a1-6)]GlcNAc
# Outline: as §1
# [16] = target: Gal(b1-4)GlcNAc(b1-3)Gal(b1-4)GlcNAc(b1-3)Gal(b1-4)GlcNAc(b1-3)Gal(b1-4)GlcNAc(b1-2)Man(a1-3)[Gal(b1-4)GlcNAc(b1-3)Gal(b1-4)GlcNAc(b1-3)Gal(b1-4)GlcNAc(b1-3)Gal(b1-4)GlcNAc(b1-2)Man(a1-6)]Man(b1-4)GlcNAc(b1-4)[Fuc(a1-6)]GlcNAc
# Outline: as §1
# [17] = target: Gal(b1-4)GlcNAc(b1-3)Gal(b1-4)GlcNAc(b1-3)Gal(b1-4)GlcNAc(b1-3)Gal(b1-4)GlcNAc(b1-3)Gal(b1-4)GlcNAc(b1-2)Man(a1-3)[Gal(b1-4)GlcNAc(b1-3)Gal(b1-4)GlcNAc(b1-3)Gal(b1-4)GlcNAc(b1-3)Gal(b1-4)GlcNAc(b1-3)Gal(b1-4)GlcNAc(b1-2)Man(a1-6)]Man(b1-4)GlcNAc(b1-4)[Fuc(a1-6)]GlcNAc
# Outline: as §1
# [18] = target: Gal(b1-4)GlcNAc(b1-6)GalNAc
# Outline: as §1
# Gal3S(b1-3)GalNAc = target: Gal3S(b1-3)GalNAc
# Outline: as §1
# Gal3S(b1-3)GlcNAc = target: Gal3S(b1-3)GlcNAc
# Outline: as §1
# Gal3S(b1-4)Glc = target: Gal3S(b1-4)Glc
# Outline: as §1
# [19] = target: GalNAc(b1-3)Gal(a1-4)Gal(b1-4)GlcNAc
# Outline: as §1
# GalNAc3S(b1-4)GlcNAc = target: GalNAc3S(b1-4)GlcNAc
# Outline: as §1
# [20] = target: GlcNAc(a1-4)Gal(b1-4)GlcNAc(b1-3)Gal(b1-4)GlcNAc(b1-3)Gal(b1-4)GlcNAc
# Outline: as §1
# [21] = target: GlcNAc(b1-2)[GlcNAc(b1-4)]Man(a1-3)[GlcNAc(b1-2)Man(a1-6)]Man(b1-4)GlcNAc(b1-4)GlcNAc
# Outline: as §1
# [22] = target: GlcNAc(b1-2)[GlcNAc(b1-6)]Man(a1-6)[GlcNAc(b1-4)][GlcNAc(b1-2)Man(a1-3)]Man(b1-4)GlcNAc(b1-4)GlcNAc
# Outline: as §1
# [23] = target: GlcNAc(b1-3)Gal(b1-4)GlcNAc(b1-6)[Gal(b1-3)]GalNAc
# Outline: as §1
# GlcNAc(b1-3)Man = target: GlcNAc(b1-3)Man
# Outline: as §1
# [24] = target: GlcNAc(b1-4)[GlcNAc(b1-6)]GalNAc
# Outline: as §1
# [25] = target: Man(a1-3)[Man(a1-6)]Man(a1-6)[Man(a1-2)Man(a1-3)]Man(b1-4)GlcNAc(b1-4)GlcNAc
# Outline: as §1
# [26] = target: Neu5Ac(a2-3)Gal(b1-3)GlcNAc(b1-2)[Neu5Ac(a2-3)Gal(b1-3)GlcNAc(b1-4)]Man(a1-6)[Neu5Ac(a2-3)Gal(b1-3)GlcNAc(b1-2)Man(a1-3)]Man(b1-4)GlcNAc(b1-4)GlcNAc
# Outline: as §1
# [27] = target: Neu5Ac(a2-3)Gal(b1-4)GlcNAc(b1-2)Man(a1-3)[GlcNAc(b1-4)][Neu5Ac(a2-3)Gal(b1-4)GlcNAc(b1-2)Man(a1-6)]Man(b1-4)GlcNAc(b1-4)GlcNAc
# Outline: as §1
# [28] = target: Neu5Ac(a2-3)Gal(b1-4)GlcNAc(b1-2)[Neu5Ac(a2-3)Gal(b1-4)GlcNAc(b1-4)]Man(a1-3)[GlcNAc(b1-4)][Neu5Ac(a2-3)Gal(b1-4)GlcNAc(b1-4)Man(a1-6)]Man(b1-4)GlcNAc(b1-4)GlcNAc
# Outline: as §1
# [29] = target: Neu5Ac(a2-3)Gal(b1-4)GlcNAc(b1-6)GalNAc
# Outline: as §1
# [30] = target: Neu5Ac(a2-3)Gal(b1-4)[Fuc(a1-3)]GlcNAc(b1-3)Gal(b1-4)[Fuc(a1-3)]GlcNAc(b1-3)Gal(b1-4)[Fuc(a1-3)]GlcNAc
# Outline: as §1
# [31] = target: Neu5Ac(a2-6)Gal(b1-4)GlcNAc(b1-3)[Neu5Ac(a2-6)Gal(b1-4)GlcNAc(b1-6)]GalNAc
# Outline: as §1
# [32] = target: Neu5Gc(a2-3)Gal(b1-3)GlcNAc
# Outline: as §1
# [33] = target: Neu5Gc(a2-6)Gal(b1-4)GlcNAc
# Outline: as §1
# Neu5Gc(a2-6)GalNAc = target: Neu5Gc(a2-6)GalNAc
# Outline: as §1
binder,measurement,setting,value
B1,glycan array binding signal (z-score),[1],-0.998
same,glycan array binding signal (z-score),[2],0.152
same,glycan array binding signal (z-score),[3],3.47
same,glycan array binding signal (z-score),Fuc(a1-2)[Gal(a1-3)]Gal,2.61
same,glycan array binding signal (z-score),[4],0.309
same,glycan array binding signal (z-score),[5],3.12
same,glycan array binding signal (z-score),[6],2.93
same,glycan array binding signal (z-score),[7],0.043
same,glycan array binding signal (z-score),[8],0.809
same,glycan array binding signal (z-score),[9],-0.901
same,glycan array binding signal (z-score),Gal(b1-3)Gal,-0.479
same,glycan array binding signal (z-score),[10],-1.57
same,glycan array binding signal (z-score),[11],3.37
same,glycan array binding signal (z-score),[12],0.995
same,glycan array binding signal (z-score),Gal(b1-4)GlcNAc(b1-2)Man,0.263
same,glycan array binding signal (z-score),[13],0.271
same,glycan array binding signal (z-score),[14],3.29
same,glycan array binding signal (z-score),[15],-0.29
same,glycan array binding signal (z-score),[16],-0.084
same,glycan array binding signal (z-score),[17],1.98
same,glycan array binding signal (z-score),[18],1.54
same,glycan array binding signal (z-score),Gal3S(b1-3)GalNAc,-0.627
same,glycan array binding signal (z-score),Gal3S(b1-3)GlcNAc,-0.636
same,glycan array binding signal (z-score),Gal3S(b1-4)Glc,1.24
same,glycan array binding signal (z-score),[19],4.96
same,glycan array binding signal (z-score),GalNAc3S(b1-4)GlcNAc,-0.547
same,glycan array binding signal (z-score),[20],-0.344
same,glycan array binding signal (z-score),[21],-0.869
same,glycan array binding signal (z-score),[22],-0.817
same,glycan array binding signal (z-score),[23],1.15
same,glycan array binding signal (z-score),GlcNAc(b1-3)Man,3.22
same,glycan array binding signal (z-score),[24],-0.003
same,glycan array binding signal (z-score),[25],0.309
same,glycan array binding signal (z-score),[26],0.972
same,glycan array binding signal (z-score),[27],3.12
same,glycan array binding signal (z-score),[28],-0.578
same,glycan array binding signal (z-score),[29],-0.95
same,glycan array binding signal (z-score),[30],-1.09
same,glycan array binding signal (z-score),[31],3.16
same,glycan array binding signal (z-score),[32],2.89
same,glycan array binding signal (z-score),[33],-1.34
same,glycan array binding signal (z-score),Neu5Gc(a2-6)GalNAc,0.828
